Assay results reported in PubChem BioAssay (Tox21).
Results filed as inconclusive are left out. Calls of active or inactive are those of the source. Calls come from the whole dose curve; as a rule, active = well fitted curve in the direction sought with a large enough effect in the repeat runs; inconclusive = weak or mixed curves; inactive = no such curve, though single readings can be large; an effect the other way counts as inactive or inconclusive.

Key:
[1] = Caspase-3/7 induction in HepG2 cells by small molecules, qHTS assay (AID 1346978); note: nearly all actives have a fitted effect of over 15% in size
Procedure, shortened: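 Wild-type HepG2 cells, 2,000/well, settled 5 hr at 37 C and 5% CO2, then compound-treated for 17 hr; caspase-3/7 activity read by luminescent Caspase-Glo 3/7 after 30 min at room temperature.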

[2] = Caspase-3/7 induction in CHO-K1 cells by small molecules, qHTS cell viability counter screen (AID 1346979); note: nearly all actives have a fitted effect of over 35% in size; note: potency is the fitted concentration of half-maximal effect
Procedure, shortened: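 Seeding: 1,500 CHO-K1 cells/well. Rest: 5hr, 37C. Treatment: compounds in DMSO, 16hr. Read: CellTiter-Fluor, 1hr, fluorescence.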

[3] = Caspase-3/7 induction in CHO-K1 cells by small molecules, qHTS assay (AID 1346980); note: nearly all actives have a fitted effect of over 15% in size
Procedure, shortened: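 Wild-type CHO-K1 cells exposed to compounds for 17hr at 37 C, 5% CO2. Caspase-3/7 activity then measured by Caspase-Glo 3/7 luminescence after 30min at room temperature.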

[4] = Caspase-3/7 induction in HepG2 cells by small molecules, qHTS cell viability counter screen (AID 1346981); note: nearly all actives have a fitted effect of over 30% in size; note: potency is the fitted concentration of half-maximal effect; for activity change, negative = cytotoxicity: series mostly up to about 92 µM
Procedure, shortened: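 Wild-type HepG2 cells (2,000/well) were allowed to settle for 5 hr at 37 C, 5% CO2, then dosed with compounds in DMSO by pin transfer. After 16 hr at 37 C, CellTiter-Fluor was added and fluorescence read 1 hr later.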

[5] = biological target: Cytochrome P450 2C19 (Homo sapiens) (UniProt P33261); experiment: Cytochrome P450 Family 2 Subfamily C Member 19 (CYP2C19) small molecule antagonists: luciferase reporter qHTS assay (AID 1671197); note: nearly all actives have a fitted effect of over 65% in size; note: potency is the fitted concentration of half-maximal effect
Procedure, shortened: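 Compounds were tested on CYP2C19 activity via proluciferin conversion to luciferin. The 37C, 1 h reaction followed NADPH addition; detection reagent stopped it.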

[6] = biological target: Nuclear receptor subfamily 1 group I member 2 (Homo sapiens) (UniProt O75469); experiment: Human pregnane X receptor (PXR) small molecule agonists, qHTS assay (AID 1346982); note: nearly all actives have a fitted effect of over 35% in size; note: potency is the fitted concentration of half-maximal effect
Procedure, shortened: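 PXR-Luc HepG2 cells (CYP3A4 promoter-driven luciferase) were seeded in medium with 5% charcoal-stripped FBS, left 5 hr at 37 C, then exposed to compounds in DMSO for 24 hr. Luminescence was read after ONE-Glo addition.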

[7] = biological target: Cytochrome P450 2D6 (Homo sapiens) (UniProt P10635); experiment: Cytochrome P450 Family 2 Subfamily D Member 6 (CYP2D6) small molecule antagonists: luciferase reporter qHTS assay (AID 1671196); note: nearly all actives have a fitted effect of over 50% in size; note: potency is the fitted concentration of half-maximal effect
Procedure, shortened: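 CYP2D6 enzyme–substrate mix was held with compound for 10 min at room temperature, then NADPH regeneration solution was added and the reaction ran 1 h at room temperature. Luciferin product was detected by luminescence after 20 min with detection reagent.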

[8] = biological target: Nuclear receptor subfamily 1 group I member 2 (Rattus norvegicus) (UniProt Q9R1A7); experiment: Rat pregnane X receptor (rPXR) activation by small molecules, qHTS assay (AID 1346983); settings: rPXR luciferase reporter cells, One-Glo luminescence, 24 h; max activation: hits give high values; note: nearly all actives have a fitted effect of over 20% in size; note: potency is the fitted concentration of half-maximal effect
Procedure, shortened: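 Cell-based rPXR activation assay: rPXR cells, 2,000 per well, rested 5hr at 37 C, then exposed to compounds in DMSO for 24 hr at 37 C. Luciferase activity read by One-Glo luminescence after 30 min at room temperature.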

[9] = biological target: Nuclear receptor subfamily 1 group I member 2 (Homo sapiens) (UniProt O75469); experiment: CYP3A4 induction through human pregnane X receptor (PXR) by small molecules, qHTS assay (AID 1346984); note: nearly all actives have a fitted effect of over 40% in size; note: potency is the fitted concentration of half-maximal effect
Procedure, shortened: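 DPX-2 cells (HepG2 co-transfected with PXR and CYP3A4 promoter-luciferase) treated with compounds 24 h at 37C; luciferin-IPA CYP3A4 substrate 3uM final added for 3 h, then One-Glo; luminescence read. qHTS format.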

[10] = biological target: Nuclear receptor subfamily 1 group I member 2 (Homo sapiens) (UniProt O75469); experiment: Human pregnane X receptor (PXR) activation by small molecules, qHTS assay (AID 1346985); note: nearly all actives have a fitted effect of over 40% in size; note: potency is the fitted concentration of half-maximal effect
Procedure, shortened: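 DPX-2 cells (HepG2 co-transfected with a PXR response element and a CYP3A4-promoter luciferase construct) were seeded at 2,000 per well, rested 5 hr at 37C, then exposed to DMSO-dissolved compounds for 24 hr. Activation was read as luciferase luminescence.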
% is set by controls: 0 for no effect and ±100 for the full control effect.

Chain of Cytochrome P450 2C19 (Homo sapiens) (P33261 whole entry, looked up): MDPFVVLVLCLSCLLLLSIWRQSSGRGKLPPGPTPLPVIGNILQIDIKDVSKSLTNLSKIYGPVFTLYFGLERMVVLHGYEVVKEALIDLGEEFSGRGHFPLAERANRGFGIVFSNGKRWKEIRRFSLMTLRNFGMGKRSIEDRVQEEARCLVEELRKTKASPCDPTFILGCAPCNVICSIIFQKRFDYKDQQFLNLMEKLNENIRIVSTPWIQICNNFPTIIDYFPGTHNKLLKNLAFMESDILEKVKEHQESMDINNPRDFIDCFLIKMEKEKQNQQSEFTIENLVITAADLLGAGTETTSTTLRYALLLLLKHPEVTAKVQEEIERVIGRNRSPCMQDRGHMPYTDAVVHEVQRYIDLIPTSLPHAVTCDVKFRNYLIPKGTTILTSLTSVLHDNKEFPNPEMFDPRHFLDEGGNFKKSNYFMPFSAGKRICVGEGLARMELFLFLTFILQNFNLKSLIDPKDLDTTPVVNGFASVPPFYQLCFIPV
Chain of Cytochrome P450 2D6 (Homo sapiens) (P10635 whole entry, looked up): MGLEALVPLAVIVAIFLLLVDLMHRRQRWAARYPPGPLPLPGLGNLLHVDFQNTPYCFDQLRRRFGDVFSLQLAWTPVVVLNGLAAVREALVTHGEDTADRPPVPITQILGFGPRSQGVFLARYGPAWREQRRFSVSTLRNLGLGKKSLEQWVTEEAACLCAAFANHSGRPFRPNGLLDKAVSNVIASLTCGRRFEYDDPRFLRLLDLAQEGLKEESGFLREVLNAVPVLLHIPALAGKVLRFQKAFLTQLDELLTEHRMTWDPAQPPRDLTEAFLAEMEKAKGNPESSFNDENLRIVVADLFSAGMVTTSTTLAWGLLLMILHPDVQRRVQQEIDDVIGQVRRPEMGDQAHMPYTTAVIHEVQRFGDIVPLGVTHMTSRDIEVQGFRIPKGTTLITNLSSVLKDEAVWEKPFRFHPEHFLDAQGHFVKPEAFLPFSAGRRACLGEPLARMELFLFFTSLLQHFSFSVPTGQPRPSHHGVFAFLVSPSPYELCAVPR
Chain of Nuclear receptor subfamily 1 group I member 2 (Homo sapiens) (O75469 whole entry, looked up): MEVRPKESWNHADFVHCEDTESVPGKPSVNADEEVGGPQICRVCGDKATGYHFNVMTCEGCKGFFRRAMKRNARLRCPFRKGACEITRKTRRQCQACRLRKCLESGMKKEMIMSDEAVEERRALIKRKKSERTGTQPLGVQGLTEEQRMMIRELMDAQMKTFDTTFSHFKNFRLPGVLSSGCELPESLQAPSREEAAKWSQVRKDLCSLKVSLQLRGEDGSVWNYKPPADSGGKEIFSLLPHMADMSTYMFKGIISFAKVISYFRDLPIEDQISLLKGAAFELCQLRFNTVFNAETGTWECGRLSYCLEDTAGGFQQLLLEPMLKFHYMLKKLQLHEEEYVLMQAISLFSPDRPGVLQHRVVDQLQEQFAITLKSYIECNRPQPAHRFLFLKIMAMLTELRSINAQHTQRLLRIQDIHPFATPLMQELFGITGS
Chain of Nuclear receptor subfamily 1 group I member 2 (Rattus norvegicus) (Q9R1A7 whole entry, looked up): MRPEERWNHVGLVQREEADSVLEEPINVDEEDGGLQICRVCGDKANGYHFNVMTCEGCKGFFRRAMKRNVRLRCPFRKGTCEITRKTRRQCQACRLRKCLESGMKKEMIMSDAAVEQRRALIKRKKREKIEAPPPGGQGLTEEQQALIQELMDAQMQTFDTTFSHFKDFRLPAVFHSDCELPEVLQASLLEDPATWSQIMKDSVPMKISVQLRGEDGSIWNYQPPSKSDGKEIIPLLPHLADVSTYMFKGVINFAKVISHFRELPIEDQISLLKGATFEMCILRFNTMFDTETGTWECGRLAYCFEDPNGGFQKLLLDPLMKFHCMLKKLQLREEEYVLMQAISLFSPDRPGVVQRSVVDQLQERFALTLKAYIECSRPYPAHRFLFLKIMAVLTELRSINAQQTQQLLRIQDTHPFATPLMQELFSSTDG

C[C@H]1C[C@H]2[C@@H]3CCC4=CC(=O)C=C[C@]4(C)[C@H]3C(=O)C[C@]2(C)[C@@]1(O)C(=O)CO
inactive: outcome [1] | Potency [2] | outcome [3] | Potency [4] | Potency [5]

FB(F)F
inactive: outcome [1] | Potency [2] | outcome [3] | Potency [6] | Potency [7]

Cc1ccccc1N=C(N)N=C(N)N
active: Potency [7] 7.96 µM
inactive: outcome [1] | Potency [2] | outcome [3] | Potency [4] | Potency [5]

CCN(CC#N)c1cccc(C)c1
active: Potency [5] 71 µM
inactive: outcome [1] | Potency [2] | outcome [3] | Potency [4]

C=CCOCC(O)CO (configuration not stated)
inactive: outcome [1] | Potency [2] | outcome [3] | Potency [4] | Potency [7] | Potency [5]

C[C@@H]1C[C@H]2[C@@H]3C[C@H](F)C4=CC(=O)C(Cl)=C[C@]4(C)[C@@]3(F)[C@@H](O)C[C@]2(C)[C@@]1(O)C(=O)CO
active: Potency [6] 2.11 µM | Potency [8] 0.1 µM | Potency [9] 12.6 µM | Potency [5] 8.71 µM
inactive: outcome [1] | Potency [2] | outcome [3]

C=C(C)C(=O)OCC1CCCO1 (configuration not stated)
inactive: outcome [1] | Potency [2] | outcome [3] | Potency [4] | Potency [5]

CC1=NN(c2cc(S(=O)(=O)O)ccc2Cl)C(=O)C1N=Nc1ccccc1 (configuration not stated)
active: Potency [2] 54.5 µM | Potency [4] 54.5 µM
inactive: outcome [1] | outcome [3] | Potency [7]

CCCCc1ccc2c(n1)[C@@H](c1ccc(OC)cc1C[C@H](C)C(=O)O)[C@H](C(=O)O)[C@H]2c1ccc2c(c1)OCO2
active: Potency [7] 71 µM
inactive: outcome [1] | Potency [2] | outcome [3] | Potency [6] | Potency [5]

CN1C(C)(C)CC(O)CC1(C)C
inactive: outcome [1] | Potency [2] | outcome [3] | Potency [7] | Potency [5]

O=C(O)c1cc(C(=O)O)cc(C(=O)O)c1
inactive: Potency [2] | outcome [3]

O=C(c1ccccc1O)c1ccccc1O
inactive: outcome [1] | outcome [3] | Potency [4]
active: Potency [6] 60.5 µM | Potency [7] 24.9 µM | Potency [5] 11.1 µM

CC1OC1C1CCC2(C)OC2C1 (configuration not stated)
inactive: outcome [1] | Potency [2] | outcome [3] | Potency [6] | Potency [7]

CCCCCC(=O)OCCc1ccccc1
inactive: outcome [1] | Potency [2] | outcome [3] | Potency [6] | Potency [7]

CC(C(=O)O)c1cccc(Oc2ccccc2)c1 (configuration not stated)
inactive: outcome [1] | outcome [3] | Potency [4] | max activation [8] -0.273% | Potency [7] | Potency [5]

O=C1c2ccccc2C(=O)c2cc(O)ccc21
inactive: outcome [1] | Potency [2] | outcome [3]
active: Potency [6] 17.2 µM | Potency [5] 22.5 µM

O=C(O)CC(C(=O)O)S(=O)(=O)O (configuration not stated)
active: Potency [5] 8.94 µM
inactive: outcome [1] | Potency [2] | outcome [3]

COC(=O)C1=C(C)NC(C)=C(C(=O)OC(C)C)C1c1cccc2nonc12 (configuration not stated)
active: Potency [2] 26.6 µM | Potency [6] 1.33 µM | Potency [8] 10 µM | Potency [10] 0.891 µM
inactive: outcome [3] | Potency [4] | Potency [9]

CC(C)c1ccc2ncccc2c1
inactive: outcome [1] | Potency [2] | outcome [3] | Potency [6] | Potency [7] | Potency [5]

CCN[C@@H]1C[C@H](N)[C@@H](OC2OC(CN)=CCC2N)[C@H](O)[C@H]1O[C@H]1OC[C@](C)(O)[C@H](NC)[C@H]1O (some centres not stated)
inactive: caspase activation [1] 0.0658% [at 0.349 µM] | activity change, negative = cytotoxicity [2] 2.16% [at 0.349 µM] | caspase-3/7 activation [3] -0.394% [at 0.349 µM] | max activation [8] -4.25% | Potency [9] | Potency [10]

CN1CCC(=C2c3ccccc3CCc3cccnc32)CC1
inactive: Potency [2] | outcome [3] | Potency [4]

O=Cc1cccc(Br)c1
active: Potency [5] 18.3 µM
inactive: outcome [1] | Potency [2] | outcome [3] | Potency [6]

COCCOC[C@H](CC1(C(=O)NC2CCC(C(=O)O)CC2)CCCC1)C(=O)Oc1ccc2c(c1)CCC2 (some centres not stated)
active: Potency [2] 54.5 µM
inactive: outcome [1] | outcome [3] | Potency [6] | Potency [7] | Potency [5]

CC(=O)c1ccccc1[N+](=O)[O-]
inactive: outcome [1] | Potency [2] | outcome [3] | Potency [7] | Potency [5]
active: Potency [6] 30.1 µM

Cc1onc(-c2c(Cl)cccc2Cl)c1C(=O)Cl
active: Potency [5] 21.9 µM
inactive: outcome [1] | outcome [3] | Potency [6] | Potency [7]

C=CC(C)(CCC=C(C)C)OC(=O)CC (configuration not stated)
inactive: outcome [1] | Potency [2] | outcome [3] | Potency [6] | Potency [7]
active: Potency [5] 35.6 µM

CC(C)CCCO
inactive: outcome [1] | outcome [3] | Potency [4] | Potency [6] | Potency [7] | Potency [5]

CC(=O)Nc1ccc(OCC(O)CNC(C)C)cc1 (configuration not stated)
inactive: outcome [1] | Potency [2] | outcome [3] | max activation [8] 0.433% | Potency [9] | Potency [10] | Potency [7] | Potency [5]

CCCC[N+](C)(CCCC)CCCC
active: Potency [7] 2.77 µM
inactive: outcome [1] | Potency [2] | outcome [3] | Potency [5]
